Laboratory results taken from PubChem BioAssay (Tox21).
Results filed as inconclusive are left out. Activity calls are given as the source filed them. Unless noted, the call rests on the fitted dose curve; in most records, active means well fitted curve in the direction sought with a large enough effect in the repeat runs; inconclusive means weak or mixed curves; inactive means no such curve, though single readings can be large; an effect the other way counts as inactive or inconclusive.

Legend:
[1] = qHTS assay to identify small molecule agonists of H2AX (AID 1224845; active means well fitted activation curve with a large enough effect in the signal ratio in the repeat runs, not every such curve was filed as active; the % refers to the signal ratio)
In short: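 Wild-type CHO-K1 cells, plated overnight, exposed 3hr at 37C to 15 concentrations (0.76% DMSO final). Lysed, then HTRF anti-pH2AX (S139) cryptate and anti-H2AX-d2 antibodies, 24 hr room temperature; 665/620 nm emission read.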

[2] = qHTS assay to identify small molecule agonists of the hypoxia (HIF-1) signaling pathway (AID 1224846; active means well fitted activation curve with a large enough effect in the signal ratio in the repeat runs, not every such curve was filed as active; the % refers to the signal ratio)
In short: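 HRE-bla ME-180 beta-lactamase reporter cells in medium with 0.5% dialyzed FBS, pre-incubated 5 h then exposed to compounds 17 h at 37C, 5% CO2; reporter induction read with CCF4-AM FRET substrate.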

[3] = qHTS assay to identify small molecule agonists of H2AX - cell viability counter screen (AID 1224847; calls by dose curve; further: top concentration of the series differs between compounds; nearly all actives have a fitted effect of over 30% in size)
In short: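 Counter-screen for viability: CellTiter-Glo ATP luminescence read after 3 h compound treatment (15-point titration, 0.76% DMSO final) of CHO-K1 cells at 37C, with 30 min room-temperature reagent incubation.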

[4] = qHTS assay to identify small molecule antagonists of the estrogen related receptor (ERR) signaling pathway from Tox21 library (AID 1224848); further: nearly all actives have a fitted effect of over 50% in size; further: potency means the concentration at half of the fitted maximal effect
In short: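 Luminescent reporter read-out (ONE-Glo) from NTP's ERR cell line after 18 h treatment at 37 C with DMSO-dissolved Tox21 compounds; cells pre-plated 6 h beforehand at 2,000 per well.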

[5] = qHTS assay to identify small molecule agonists of the estrogen related receptor (ERR) signaling pathway from Tox21 library (AID 1224849; calls by dose curve; further: nearly all actives have a fitted effect of over 15% in size); conditions: ERR reporter cell line, ONE-Glo luciferase, 18 h; at 92.4 µM (top of the series) unless noted
In short: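 ERR reporter cells (NTP line) pre-incubated 6 hours at 37 C, then exposed to compounds for 18 hours at 37 C. ONE-Glo luciferase luminescence was read after 30 minutes at room temperature.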

[6] = qHTS RealTime-Glo MT Cell Viability Assay in HEK293 cells - 32 hour (AID 1224868); further: nearly all actives have a fitted effect of over 50% in size; further: potency means the concentration at half of the fitted maximal effect
In short: (§1)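 Nonlytic real-time viability readout: viable cells convert prosubstrate to NanoLuc substrate, giving luminescence proportional to live cell number. HEK293, 600 cells/well, compound added after 5 h, continuous culture at 37 C.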

[7] = A CellTox Green Cytotoxicity Assay to monitor cytotoxicity in HEK293 cells - 0 hour (AID 1224869); further: nearly all actives have a fitted effect of over 50% in size
In short: (§2)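 HEK293 cells, 600/well, were preincubated 5 hours and then exposed to compounds at 37 C for up to 40 hours. A cell-impermeant cyanine dye staining dead-cell DNA was read by fluorescence at 0, 8, 16, 24, 32 and 40 h time points.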

[8] = qHTS RealTime-Glo MT Cell Viability Assay in HepG2 cells - 40 hour (AID 1224870); further: nearly all actives have a fitted effect of over 50% in size
In short: (§3)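 HepG2 cells (600/well) mixed with RealTime-Glo MT reagent, settled 5 h at 37 C/5% CO2 before compound addition. Nonlytic NanoLuc luminescence from viable-cell prosubstrate reduction read repeatedly during 40 h treatment at 37 C.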

[9] = A CellTox Green Cytotoxicity Assay to monitor cytotoxicity in HEK293 cells - 40 hour (AID 1224871); further: nearly all actives have a fitted effect of over 45% in size
In short: as §2

[10] = qHTS RealTime-Glo MT Cell Viability Assay in HepG2 cells - 8 hour (AID 1224873); further: nearly all actives have a fitted effect of over 55% in size
In short: as §3

[11] = qHTS RealTime-Glo MT Cell Viability Assay in HEK293 cells - 40 hour (AID 1224874); conditions: RealTime-Glo luminescence; max response: hits give low values; further: nearly all actives have a fitted effect of over 50% in size; further: potency means the concentration at half of the fitted maximal effect
In short: (§4)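 600 cells/well were plated with the nonlytic NanoLuc/prosubstrate reagent, pre-incubated 5 h, then given 23 nL of compound in DMSO. Incubation at 37 C for 40 h, with luminescence from viable-cell-reduced substrate read repeatedly from 0 h.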

[12] = A CellTox Green Cytotoxicity Assay to monitor cytotoxicity in HEK293 cells - 24 hour (AID 1224875); further: nearly all actives have a fitted effect of over 45% in size
In short: as §2

[13] = qHTS RealTime-Glo MT Cell Viability Assay in HepG2 cells - 32 hour (AID 1224877); further: nearly all actives have a fitted effect of over 55% in size
In short: (§5)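 Luminescence read-out: viable HepG2 cells reduce a prosubstrate to a NanoLuc substrate, giving a signal proportional to live cell number. Reads taken at 0, 8, 16, 24, 32 and 40 h of compound exposure at 37 C.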

[14] = A CellTox Green Cytotoxicity Assay to monitor cytotoxicity in HepG2 cells - 40 hour (AID 1224879); further: nearly all actives have a fitted effect of over 40% in size; further: potency means the concentration at half of the fitted maximal effect
In short: (§6)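 HepG2 cells, 600/well, preincubated 5 h with CellTox Green dye, then exposed to Tox21 compounds in DMSO at 37 C for up to 40 h. Dead-cell DNA fluorescence read at the indicated time point.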

[15] = A CellTox Green Cytotoxicity Assay to monitor cytotoxicity in HEK293 cells - 32 hour (AID 1224881); further: nearly all actives have a fitted effect of over 40% in size
In short: as §2

[16] = qHTS RealTime-Glo MT Cell Viability Assay in HepG2 cells - 24 hour (AID 1224867); further: nearly all actives have a fitted effect of over 50% in size
In short: as §5

[17] = qHTS RealTime-Glo MT Cell Viability Assay in HEK293 cells - 16 hour (AID 1224872); further: nearly all actives have a fitted effect of over 50% in size; further: potency means the concentration at half of the fitted maximal effect
In short: as §1

[18] = A CellTox Green Cytotoxicity Assay to monitor cytotoxicity in HepG2 cells - 16 hour (AID 1224876); further: nearly all actives have a fitted effect of over 45% in size
In short: as §6

[19] = A CellTox Green Cytotoxicity Assay to monitor cytotoxicity in HepG2 cells - 24 hour (AID 1224878); further: nearly all actives have a fitted effect of over 45% in size
In short: as §6

[20] = qHTS RealTime-Glo MT Cell Viability Assay in HEK293 cells - 0 hour (AID 1224880); further: nearly all actives have a fitted effect of over 45% in size; further: potency means the concentration at half of the fitted maximal effect
In short: as §4
On the % scale 0 is the no-effect control and ±100 the full control effect.

CN1C[C@H]2c3ccccc3Oc3ccc(Cl)cc3[C@@H]2C1
active: Potency [14] 26.8 µM
inactive: Potency [1] | Potency [2] | Potency [3] | Potency [4] | activity change, positive = activation [5] -3.7% [at 42.5 µM] | Potency [6] | Potency [7] | Potency [8] | Potency [9] | Potency [10] | max response [11] -21.8% | Potency [12] | Potency [13] | Potency [15]

CC(C)O.CC(C)O.CCOC(=O)/C=C(\C)O.CCOC(=O)/C=C(\C)O.[Ti]
inactive: Potency [1] | Potency [2] | Potency [3] | Potency [16] | Potency [6] | Potency [7] | Potency [8] | Potency [9] | Potency [17] | Potency [10] | max response [11] -0.8% | Potency [12] | Potency [18] | Potency [13] | Potency [19] | Potency [14] | Potency [20] | Potency [15]

CC(C)(C)OCC1CO1 (stereo unspecified)
inactive: Potency [1] | Potency [2] | Potency [3] | Potency [16] | Potency [6] | Potency [7] | Potency [8] | Potency [9] | Potency [17] | Potency [10] | max response [11] -2.11% | Potency [12] | Potency [18] | Potency [13] | Potency [19] | Potency [14] | Potency [20] | Potency [15]

O=C1CCC(=O)O1
inactive: Potency [1] | Potency [2] | Potency [3] | Potency [4] | activity change, positive = activation [5] 5.7% | Potency [6] | Potency [7] | Potency [8] | Potency [9] | Potency [17] | Potency [10] | max response [11] 3.63% | Potency [12] | Potency [18] | Potency [19] | Potency [14]

CCc1cc(C2=C(C(=O)O)N(c3ccccc3C(F)(F)F)S(=O)(=O)c3ccccc32)cc2c1OCO2
active: Potency [4] 24.1 µM | Potency [20] 43.1 µM
inactive: Potency [1] | Potency [2] | Potency [3] | activity change, positive = activation [5] -39.9% | Potency [6] | Potency [7] | Potency [8] | Potency [9] | Potency [10] | max response [11] -24.9% | Potency [12] | Potency [18] | Potency [13] | Potency [19] | Potency [14] | Potency [15]

CCCC(=O)Nc1ccc(O)c(C(C)=O)c1
inactive: Potency [1] | Potency [2] | Potency [3] | Potency [16] | Potency [6] | Potency [7] | Potency [8] | Potency [9] | Potency [17] | Potency [10] | max response [11] -1.71% | Potency [12] | Potency [18] | Potency [19] | Potency [14] | Potency [20] | Potency [15]

CCOCC(O)COc1ccc(NC(=O)CC[S+](C)C)cc1 (stereo unspecified)
inactive: Potency [1] | Potency [2] | Potency [3] | Potency [16] | Potency [6] | Potency [7] | Potency [8] | Potency [9] | Potency [17] | Potency [10] | max response [11] 1.67% | Potency [12] | Potency [18] | Potency [13] | Potency [19] | Potency [14] | Potency [20] | Potency [15]

COc1cc2c(cc1OC)C(C(C(=O)N(CCc1ccc(OC)c(OC)c1OC)CCc1ccc(OC)c(OC)c1OC)c1ccccc1)=NCC2 (stereo unspecified)
active: Potency [4] 26.6 µM | Potency [6] 3.38 µM | Potency [17] 3.01 µM | Potency [11] 3.38 µM
inactive: Potency [1] | Potency [2] | Potency [3] | activity change, positive = activation [5] -49.6% [at 42.5 µM] | Potency [7] | Potency [9] | Potency [12] | Potency [18] | Potency [14] | Potency [15]

COc1ccc(-c2nc3ccc(C4=NNC(=O)CC4C)cc3[nH]2)cc1 (stereo unspecified)
inactive: Potency [1] | Potency [2] | Potency [3] | Potency [4] | Potency [7] | Potency [8] | Potency [9] | Potency [12] | Potency [18] | Potency [13] | Potency [19] | Potency [20] | Potency [15]
active: Potency [6] 8.49 µM | Potency [17] 9.52 µM | Potency [11] 7.56 µM | Potency [14] 21.3 µM

CCCCC(CC)COC(=O)COc1ccc(Cl)cc1Cl (stereo unspecified)
inactive: Potency [1] | Potency [2] | Potency [3] | Potency [16] | Potency [6] | Potency [7] | Potency [8] | Potency [9] | Potency [17] | Potency [10] | max response [11] 11% | Potency [12] | Potency [18] | Potency [13] | Potency [19] | Potency [14] | Potency [20] | Potency [15]

CCCCC(=O)OCC(=O)[C@H]1[C@H](C)C[C@H]2[C@@H]3C[C@H](F)C4=CC(=O)C=C[C@]4(C)[C@@]3(F)[C@@H](O)C[C@@]21C
inactive: Potency [1] | Potency [2] | Potency [3] | Potency [16] | Potency [6] | Potency [7] | Potency [8] | Potency [9] | Potency [17] | Potency [10] | max response [11] -15.1% | Potency [12] | Potency [18] | Potency [13] | Potency [14] | Potency [15]

O=C(O)C1(C(=O)Nc2ccc(Cl)cc2Cl)CC1
inactive: Potency [1] | Potency [2] | Potency [3] | Potency [16] | Potency [6] | Potency [7] | Potency [8] | Potency [9] | max response [11] -17.6% | Potency [12] | Potency [18] | Potency [13] | Potency [19] | Potency [14] | Potency [20] | Potency [15]
